# Test results reported in PubChem BioAssay (NCI).
# Compounds without any hit were thinned out: in the full panel of roughly 83,000, 20% have a hit.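 Values shown are percent growth following 48 h exposure of cells in 96-well plates to a single concentration of compound; below 10 was considered active.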 The source made the active and inactive calls.
# Tested on: IGROV1 ovarian
# Experiment: NCI-60 one-dose screen, 48 h (100 = growth as untreated, 0 = no growth, -100 = all killed)
# Conditions: 10 µM unless noted
row,Structure (SMILES),growth
1,CN1CCN(CCCNC(=O)c2c3c(n4ccccc24)C(=O)c2ncccc2C3=O)CC1,-24.6% (active)
2,CN1CCN(CC(=O)N(C)c2ccc(N=C(c3ccccc3)c3c(O)[nH]c4ccc([N+](=O)[O-])cc34)cc2)CC1,49.3% (inactive)
3,CCCCCCCCNc1ncnc2c1ncn2Cc1nnc2c3ccccc3c(Cl)nn12,31.4% (inactive)
4,CC/C(=C(/c1ccc(Cl)cc1)c1ccc(OCCCN(C)C)cc1)c1ccc(OC)cc1,63.4% (inactive)
5,CCN(CC)CCCNC(=O)c1c2c(n3ccccc13)C(=O)c1ncccc1C2=O,-40.3% (active)
6,CCCn1cnc2c(c1=N)C(c1ccc(Cl)cc1)c1sc3c(F)cccc3c1O2 (configuration not stated),59.5% (inactive)
7,Cc1ccc(C23CCC(=O)N2CCc2cncn23)cc1 (configuration not stated),93.6% (inactive)
8,O=C(COc1ccc(/C=C2\Oc3ccccc3C2=O)cc1)Nc1nccs1,-13.3% (active)
9,Cc1c(C(=O)C(SC(=S)N2CCOCC2)SC(=S)N2CCOCC2)nnn1-c1ccc([N+](=O)[O-])cc1,98% (inactive)
10,O=[N+]([O-])c1ccc(Oc2cccc3c(Oc4ccc([N+](=O)[O-])cc4[N+](=O)[O-])cccc23)c([N+](=O)[O-])c1,79.6% (inactive)
11,CN(C)CCOc1ccc(/C(=C(/CCCCCCCCCC[P+](c2ccccc2)(c2ccccc2)c2ccccc2)c2ccccc2)c2ccccc2)cc1,-76.5% (active)
12,CC1(C)CC[C@]2(CO)CC[C@]3(C)C(=CC[C@@H]4[C@@]5(C)CCNCC(C)(C)[C@@H]5CC[C@]43C)[C@@H]2C1,95% (inactive)
